AmpC no deterg: inhibitors of E. coli AmpC beta-lactamase without detergent; P00811; AmpC nitrocefin hydrolysis, absorbance 480 nm, 0.0001% Triton; Potency, µM (titrated, usually from 57.1 µM), for the others: top-dose activity change, negative = inhibition, actives largely listed as inhibitors; 330,000 compounds, 0.52% hits; AID 485341;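 further: plate controls were no compound for no effect and no enzyme for full effect; nearly all actives have a fitted effect of over 20% in size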
Target sequence (P00811 whole entry, looked up): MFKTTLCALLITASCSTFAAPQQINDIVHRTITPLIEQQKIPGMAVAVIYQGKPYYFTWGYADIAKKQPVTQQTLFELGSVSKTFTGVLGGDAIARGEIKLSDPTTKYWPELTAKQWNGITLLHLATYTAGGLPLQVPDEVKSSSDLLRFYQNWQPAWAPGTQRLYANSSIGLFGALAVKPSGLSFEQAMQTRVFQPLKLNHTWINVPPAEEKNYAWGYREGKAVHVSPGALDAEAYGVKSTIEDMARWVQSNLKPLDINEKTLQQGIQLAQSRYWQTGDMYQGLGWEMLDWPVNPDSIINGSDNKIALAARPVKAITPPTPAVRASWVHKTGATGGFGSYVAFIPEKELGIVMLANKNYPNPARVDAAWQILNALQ
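20 mM phosphate pH 7.0 + 0.01% (detergent screen) or 0.0001% Triton X-100; 5.3 nM AmpC reagent; cpd preinc 15 min RT; nitrocefin (800 uM stock) to start; A480 q20 s × 4 min; Activity was normalised to no-enzyme and no-compound control wells.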
AmpC inh detg: inhibitors of E. coli AmpC beta-lactamase with detergent | Potency, µM (doses to about 114 µM), inactives show top-dose activity change, negative = inhibition, hits mostly inhibitors | 370,000 compounds, 0.041% hits | AmpC hydrolysis of nitrocefin, absorbance 480 nm, 0.01% Triton | AID 485294;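 further: 0% = no-compound wells and -100% = no-enzyme wells; nearly all actives have a fitted effect of over 25% in size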
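AmpC (5.3 nM in the dispensed reagent) in 20 mM phosphate pH 7.0 with 0.01% (detergent screen) or 0.0001% Triton X-100 was preincubated with compounds for 15 min at room temperature. Nitrocefin was then added from an 800 uM solution, and hydrolysis was followed at 480 nm.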
Sm TGR block: inhibitors of Schistosoma mansoni thioredoxin glutathione reductase; 360,000 compounds, 3% hits; Potency, µM (titrated, usually from 114 µM), without a hit: top-dose activity change, negative = inhibition, hits mostly inhibitors; purified TGR, DTNB reduction, TNB absorbance 405 nm; Q962Y6; further: nearly all actives have a fitted effect of over 60% in size
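Kinetic colorimetric format: TGR-catalysed, NADPH-driven DTNB reduction monitored via TNB absorbance. Enzyme dispensed at 20 nM; compound exposure 15 min at room temperature before reaction start.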
Numbers without * were called inactive; ? = inconclusive; nt = no result given; ! = not confirmed by another sample. A selection: hits, their analogues and other compounds. The true share with any hit is near 3.3%. The call rests on the fitted dose curve; in most records, active means well fitted curve in the direction sought with a large enough effect; inconclusive means small, poorly fitted or top-dose-only effect, or another doubt; inactive means no such curve, though single readings can be large; an effect the other way counts as inactive or inconclusive. Unless noted, on the % scale 0 is the no-effect control and ±100 the full control effect; potency means the concentration at half of the fitted maximal effect.

SMILES | AmpC no deterg | AmpC inh detg | Sm TGR block
Cc1ccc(CN(Cc2cccn2-c2nnc(N3CCCC3=O)s2)C(=O)Nc2ccccc2Cl)cc1 | nt | -1% | -5%
O=C(NC1CCSc2ccccc21)c1cc(S(=O)(=O)N2CCOCC2)ccc1F (stereo not drawn) | 47% | 3% | -21%
CCCOc1ccc(N2C(=O)CC(N3CCC(C(=O)OCC)CC3)C2=O)cc1 (stereo not drawn) | 71% | -12% | 0%
CCCCSCCCNC(=O)C1CCN(Cc2nc(-c3ccc(CC)cc3)oc2C)CC1 | nt | 11% | 6%
O=C1NC(c2cccs2)Nc2sc3c(c21)CCCC3 (stereo not drawn) | -16% | -2% | 28µM*
CC(C)CN(c1ccccc1)S(=O)(=O)c1nnc(NC(=O)c2ccco2)s1 | 26% | -5% | 35µM*!
CCOC(=O)C1CCN(c2nc3c(S(=O)(=O)c4ccccc4)nnn3c3ccc(Cl)cc23)CC1 | nt | 4% | 5%
COc1ccc(-c2noc(CCC(=O)Nc3ccccc3Cl)n2)cc1OC | nt | 3% | -7%
CCOc1ccc(OCC)c(NC(=O)Cn2nc(CC)n3c(cc4sccc43)c2=O)c1 | nt | 22% | 0%
CCOc1cc(C(=O)OCc2cc(=O)n3nc(C4CC4)sc3n2)cc(OCC)c1OCC | nt | 2% | -4%
CCc1ccc(CNC(=O)c2cnc3sc(N(CC)CC)nn3c2=O)cc1 | nt | 4% | -8%
CSc1nn(Cc2ccc(F)cc2)c(N)c1S(=O)(=O)c1ccc(Cl)cc1 | nt | 3% | ?
Cc1ccc(-c2nc3c(c(=O)[nH]c(=O)n3Cc3ccccc3)n2C)s1 | -20% | 7% | -11%
c1cc2c3c(cccc3c1)NC(c1ccc3c(c1)OCO3)N2 | -57% | -9% | 18µM*
O=C1CCCC(=O)C1CS(=O)(=O)c1ccccc1 | -27% | -4% | 2.2µM*
CC(C)CC(=O)/C(=C\c1ccc(Cl)cc1Cl)n1cncn1 | -8% | -3% | 22µM*
c1ccc(C2Oc3ccccc3C3CC(c4cccs4)=NN32)cc1 (stereo not drawn) | -23% | 7% | ?
Cc1cc(O)c(C(=O)/C=C/c2ccc(Cl)cc2)c(=O)o1 | 25µM* | -1% | 25µM*
COc1cccc(CNC(=O)c2ccc(CNS(=O)(=O)c3ccc(C)cc3)cc2)c1 | nt | -9% | 10%
Cc1cc(N2CCN(C)CC2)nc2ccc(NC(=O)Nc3ccccc3Cl)cc12 | nt | 17% | 3%
CC(C)Cn1c(CN2CCN(c3cccc(Cl)c3)CC2)nc2c1c(=O)[nH]c(=O)n2C | nt | 7% | -4%
Cn1c(=O)n(C)c2cc([N+](=O)[O-])c(N3CCNCC3)cc21 | -34% | -4% | ?
Cc1ccc(C2C(C(=O)c3sc(C)nc3C)=C(O)C(=O)N2CCN(C)C)o1 (stereo not drawn) | 2% | -3% | 45µM*
N=C1S/C(=C\c2ccco2)C(=O)N1c1ccc2c(c1)OCO2 | -59% | 0% | nt
Cc1cc(C)nc(N/N=C/C2=C(N3CCOCC3)C(=C\c3ccc(Cl)cc3)/CC2)n1 | -3% | ? | 32µM*
SMILES | AmpC no deterg | AmpC inh detg | Sm TGR block
CCOC(=O)c1c(NC(=O)CN2CCCCC2)sc(CN(C)C)c1-c1ccccc1 | -17% | 1% | 7%
Cc1ccc(S(=O)(=O)Cc2ccc(C(=O)N3CCC(C)CC3)cc2)cc1 | 39% | 2% | -16%
O=C(O)Cc1sc(Nc2cccc3ccccc23)nc1-c1ccc(Cl)cc1 | 7.9µM* | 0% | -5%
COc1ccc(C(=O)CCC(=O)Nc2cc(C)ccc2C)cc1 | nt | 6% | 3%
CC[N+](C)(CC)CCC(c1ccccc1)C1CCCCC1 (stereo not drawn) | 18% | -17% | 18µM*
CCC(C(=O)OC)n1cnc2c(cnn2-c2ccc(F)cc2)c1=O (stereo not drawn) | nt | 16% | -1%
CCC(c1nnnn1CCc1ccccc1)N(Cc1ccco1)Cc1cc2cc(C)cc(C)c2[nH]c1=O (stereo not drawn) | 38% | ? | 56µM*
CC(=O)Nc1ccc(-c2csc(N/N=C(/C)c3ccccc3)n2)cc1 | -13% | 6% | -21%
CCCCNC(=O)c1ccc2nc(-c3ccco3)c(-c3ccco3)nc2c1 | -35% | -9% | 7.9µM*
CC(C)c1ccc(C(=O)NC(=S)Nc2ccc3[nH]c(=O)[nH]c3c2)cc1 | 8.9µM* | 1% | -15%
CC1(C)CC(=O)C2=C(C1)N(Cc1cccnc1)C(=O)C2(NC(=O)c1cccnc1)C(F)(F)F (stereo not drawn) | -16% | -4% | 26%
CC(=O)c1ccc(NC(=O)c2cc(-c3ccc(Cl)c(Cl)c3)on2)cc1 | nt | 15% | 9%
COc1ccc(C(CC(=O)Nc2cccc(C)c2C)N2Cc3ccccc3C2=O)cc1 (stereo not drawn) | nt | 0% | -1%
COc1ccc(CNC(=O)C2CCN(S(=O)(=O)c3cccc(C(F)(F)F)c3)CC2)cc1 | 15% | -11% | -6%
CC(C)NS(=O)(=O)c1ccc(CCC(=O)NCc2ccc3c(c2)OCO3)cc1 | -4% | -2% | -22%
Cc1ccc2cc(C=C(C#N)C#N)c(N3CCCCC3)nc2c1 | -23% | 0% | 3.2µM*
COc1cccc(CNC(=O)c2oc3c(c2C)-c2nn(Cc4cccc(Cl)c4)cc2CC3)c1OC | nt | 15% | 8%
CC(C)(C)c1ccc(C(=O)Nc2onc3c2CCCC3)cc1 | nt | 0% | 11%
O=C(Nc1cccc(C(=O)N2CCN(c3ccc(Cl)cc3)CC2)c1)c1nsc2ccccc12 | nt | -10% | 1%
Cc1ccccc1/C=C/c1cccc[n+]1C | -32% | ? | -3%
CCc1ccc(-n2nnc(-c3nc(-c4ccc(C)cc4)no3)c2N)cc1 | nt | 18% | 2%
CCCCC/C=C\C/C=C\C/C=C\CCCCC(=O)O | 147% | ? | 28µM*
CN(Cc1ccco1)Cc1ccc(O)c2ncccc12 | -7% | -12% | 0.71µM*
O=C(NCCCN1CCN(c2ccccc2)CC1)c1nnc(Cc2c(F)cccc2Cl)o1 | nt | 12% | 8%
CN1C(=O)C(Cc2ccsc2)C(=O)N(C)C1=O | -25% | -11% | 5µM*
